Measurements taken from PubChem BioAssay (NCATS).
Values joined by “and” are separate entries in the source; they are usually repeats but may differ in a detail not shown here. Identical values can stand only once. Records with an inconclusive call do not appear. Some compounds were tested as several samples or in several runs, with calls that do not always agree. Active and inactive are the calls of the source. Calls follow the shape of the dose curve; as a rule, active = well fitted inhibition curve with a large enough effect; inconclusive = small, poorly fitted or top-dose-only effect; inactive = flat fitted curve, though single readings scatter.

Columns and labels:
HEK293 = experiment: Cytotoxic Profiling of Annotated Libraries Using Quantitative High-Throughput Screening (AID 1296008); settings: Five cell lines viability, CellTiter-Glo ATP luminescence, 48-72 h; max response: active compounds read low; as to max response: % is scaled to controls: 0 for no effect and ±100 for the full control effect
Outline: (§1)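 Cytotoxicity was measured as CellTiter-Glo ATP luminescence, read after 10 min at room temperature. Compound treatment of the cells lasted 48 or 72 hr at 37 degrees Celsius in a qHTS format.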

HaCat [1] = experiment: as above; settings: Five cell lines viability, CellTiter-Glo ATP luminescence, 48-72 h; max response: active compounds read low
Outline: as §1

KB-3-1 = experiment: as above; settings: Five cell lines viability, CellTiter-Glo ATP luminescence, 48-72 h; max response: active compounds read low
Outline: as §1

NIH3T3 = experiment: as above; settings: Five cell lines viability, CellTiter-Glo ATP luminescence, 48-72 h; max response: active compounds read low
Outline: as §1

MCC-26 = experiment: qHTS assay to identify novel small-molecules to repurpose for Merkel cell carcinoma treatment (AID 1296009); settings: MCC and control cell lines, CellTiter-Glo viability, 72 h; series mostly up to 46 µM
Outline: (§2)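 Cell viability measured by CellTiter-Glo following 72 hr compound treatment at 37 degree celsius, with NPC and MIPE libraries tested in 8- and 11-point concentration series.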

MKL-2 = experiment: as above; settings: MCC and control cell lines, CellTiter-Glo viability, 72 h; series mostly up to 46 µM
Outline: as §2

CRL-7250 = normal cell line; experiment: Cytotoxic Profiling of Annotated Libraries Using Quantitative High-Throughput Screening (AID 1296008); settings: Five cell lines viability, CellTiter-Glo ATP luminescence, 48-72 h; max response: active compounds read low; as to max response: % is scaled to controls: 0 for no effect and ±100 for the full control effect
Outline: as §1

MCC-13 = experiment: qHTS assay to identify novel small-molecules to repurpose for Merkel cell carcinoma treatment (AID 1296009); settings: MCC and control cell lines, CellTiter-Glo viability, 72 h; series mostly up to 46 µM
Outline: as §2

MKL-1 = experiment: as above; settings: MCC and control cell lines, CellTiter-Glo viability, 72 h; series mostly up to 46 µM
Outline: as §2

HACAT [2] = experiment: as above; settings: MCC and control cell lines, CellTiter-Glo viability, 72 h; at 44.8 µM (top of the series) unless noted
Outline: as §2

PAD = experiment: qHTS profiling for inhibitors of Plasmodium falciparum proliferation (AID 504749); settings: P. falciparum in erythrocytes, SYBR Green DNA, 72 h; series mostly up to 28.7 µM
Outline: (§3)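 In a 72 h erythrocytic culture (37 C, humidified, 5% CO2) at 2.5% hematocrit and 0.3% starting parasitemia, compounds were tested; SYBR Green I in detergent lysis buffer stained parasite DNA overnight.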

PC15 = experiment: as above; settings: P. falciparum in erythrocytes, SYBR Green DNA, 72 h; series mostly up to 28.7 µM
Outline: as §3

PC49 = experiment: as above; settings: P. falciparum in erythrocytes, SYBR Green DNA, 72 h; series mostly up to 28.7 µM
Outline: as §3

SC27B = experiment: as above; settings: P. falciparum in erythrocytes, SYBR Green DNA, 72 h; series mostly up to 28.7 µM
Outline: as §3

TAB109 = experiment: as above; settings: P. falciparum in erythrocytes, SYBR Green DNA, 72 h; series mostly up to 28.7 µM
Outline: as §3

TAB113 = experiment: as above; settings: P. falciparum in erythrocytes, SYBR Green DNA, 72 h; series mostly up to 28.7 µM
Outline: as §3

TAB165 = experiment: as above; settings: P. falciparum in erythrocytes, SYBR Green DNA, 72 h; series mostly up to 28.7 µM
Outline: as §3

W2 = experiment: as above; settings: P. falciparum in erythrocytes, SYBR Green DNA, 72 h; series mostly up to 28.7 µM
Outline: as §3

PC26 = experiment: as above; settings: P. falciparum in erythrocytes, SYBR Green DNA, 72 h; series mostly up to 28.7 µM
Outline: as §3
Also: nearly all actives have a fitted effect of over 60% in size.
Potency is read from the fitted curve at half-maximal effect.

COc1cc2ncnc(Nc3ccc(F)c(Cl)c3)c2cc1OCCCN1CCOCC1
active: Potency (HEK293) 7.62 µM and 16.8 µM | Potency (HaCat [1]) 531 nM and 2.06 µM | Potency (MKL-2) 13.3 µM
inactive: max response (HaCat [1]) -57.3% | max response (KB-3-1) -3.97% and -1.38% and 3.83% | max response (NIH3T3) -12.1% and -4.13% | Potency (MCC-26)

N#CC(=C(N)Sc1ccccc1N)C(C#N)=C(N)Sc1ccccc1N
inactive: max response (CRL-7250) -7.68% | max response (NIH3T3) -4.19% | Potency (MCC-13) | Potency (MCC-26) | Potency (MKL-1)

CO[C@H]1C=CC=C(C)C(=O)NC2=CC(=O)C(NCCN(C)C)=C(C[C@@H](C)C[C@H](OC)[C@@H](O)[C@@H](C)C=C(C)[C@@H]1OC(N)=O)C2=O
active: Potency (CRL-7250) 0.0526 µM | Potency (HaCat [1]) 33.2 nM | Potency (KB-3-1) 0.0372 µM | Potency (MCC-13) 4.69 µM | Potency (MCC-26) 3.72 µM | Potency (MKL-1) 1.05 µM | Potency (MKL-2) 14.8 µM

CC=CCC=CCCC(=O)[C@H]1O[C@@H]1C(N)=O
inactive: outcome (CRL-7250) | outcome (HaCat [1]) | max response (NIH3T3) 1.26% | outcome (HACAT [2]) | Potency (MCC-13) | Potency (MCC-26)

O=c1c(-c2ccc(O)cc2)coc2cc(OC3O[C@H](CO)[C@H](O)[C@H](O)[C@H]3O)cc(O)c12 (stereo partly drawn)
inactive: max response (CRL-7250) -31.9% | max response (HaCat [1]) -51.1% | Potency (MCC-13) | Potency (MCC-26) | Potency (MKL-1) | Potency (MKL-2)

CCCCCNC(=O)N1CCC(CN(Cc2ccc(Cl)cc2)Cc2ccc([N+](=O)[O-])s2)C1 (stereo not drawn)
inactive: max response (CRL-7250) -21% | max response (HaCat [1]) 2.36% | Potency (MCC-13) | Potency (MCC-26) | Potency (MKL-1)

CCC(=O)NC[C@H](Cc1ccc(OCCc2nc(-c3ccccc3)oc2C)cc1)NC(C)=CC(=O)c1ccc(C(F)(F)F)cc1
active: Potency (MKL-1) 7.43 µM
inactive: max response (CRL-7250) -13.2% | outcome (KB-3-1) | Potency (MCC-13) | Potency (MCC-26)

O=C(Nc1ccccc1Br)N[C@@H]1CCN(c2ccc(C(F)(F)F)cn2)C1
inactive: max response (CRL-7250) -5.42% | max response (HaCat [1]) 4.65% | max response (NIH3T3) -2.32% | Potency (MCC-13) | Potency (MCC-26) | Potency (MKL-1) | Potency (MKL-2)

O=C1NC(=O)C(=Cc2ccc3nccnc3c2)S1
inactive: max response (HEK293) -10.3% | max response (HaCat [1]) -12.7% | max response (KB-3-1) -0.874% | max response (NIH3T3) -9.21% | Potency (MCC-13) | Potency (MCC-26) | Potency (MKL-1) | Potency (MKL-2)

CCc1ccc(C=C2SC(=S)NC2=O)cc1
inactive: max response (HEK293) -22.6% | max response (HaCat [1]) -1.5% | max response (KB-3-1) -5.67% | Potency (MCC-13) | Potency (MCC-26) | Potency (MKL-1) | Potency (MKL-2)

Clc1cc(Cl)cc(CNc2ncncc2-c2ccc3c(c2)OCO3)c1
inactive: Potency (MCC-13) | Potency (MCC-26) | Potency (MKL-2)
active: Potency (HEK293) 20.9 µM

COc1ccc(Cc2nccc3cc(OC)c(OC)cc23)cc1OC
inactive: outcome (PAD) | outcome (PC15) | outcome (PC49) | Potency (SC27B) | outcome (TAB109) | Potency (TAB113) | Potency (TAB165) | Potency (W2)

NS(=O)(=O)c1ccc(NC2=CC(=O)c3ccccc3C2=O)cc1
inactive: outcome (HaCat [1]) | max response (KB-3-1) 7.69% | max response (NIH3T3) -17.3% | outcome (HACAT [2]) | Potency (MCC-26)

CC(=NNC(=S)N1CCC1)c1ccccn1
inactive: Potency (MKL-1) | Potency (MKL-2)
active: Potency (HEK293) 0.0042 µM | Potency (NIH3T3) 0.0187 µM | Potency (MCC-13) 0.0743 µM | Potency (MCC-26) 0.418 µM

NC(=O)c1cccc2[nH]c(-c3ccc([C@H]4CCCN4)cc3F)nc12
active: Potency (MKL-1) 20.9 µM | Potency (MKL-2) 2.35 µM
inactive: max response (KB-3-1) -3.95% | max response (NIH3T3) 0.71% | Potency (MCC-13) | Potency (MCC-26)

COc1ccc2c(Oc3ccc(NC(=O)c4c(C)n(CC(C)(C)O)n(-c5ccccc5)c4=O)cc3F)ccnc2c1
inactive: max response (HaCat [1]) 2.66% and -22.8% | max response (KB-3-1) -19.2% | Potency (MCC-13) | Potency (MCC-26) | Potency (MKL-1) | Potency (MKL-2)

COCCOC(=O)C1=C(C)NC2=C(C(=O)CC(c3ccccc3OC)C2)C1c1cccc(O)c1 (stereo not drawn)
inactive: max response (HaCat [1]) -1.34% | max response (KB-3-1) -11.3% | Potency (MCC-13) | Potency (MCC-26) | Potency (MKL-1)

Oc1ccc(C2=Cc3ccc(O)cc3OC2)cc1
active: Potency (HEK293) 9.35 µM | Potency (KB-3-1) 16.6 µM | Potency (NIH3T3) 7.43 µM | Potency (MCC-13) 10.5 µM | Potency (MCC-26) 20.9 µM | Potency (MKL-1) 2.96 µM

C[C@]12CC[C@@H]3c4ccc(O)cc4C[C@@H](CCCCCCCCCS(=O)CCCC(F)(F)C(F)(F)F)[C@H]3[C@H]1CC[C@H]2O (stereo partly drawn)
inactive: max response (HaCat [1]) 0.837% | max response (KB-3-1) 4.81% | outcome (NIH3T3) | Potency (MCC-13) | Potency (MCC-26) | Potency (MKL-1) | Potency (MKL-2)

O=c1[nH]cnc2c1ncn2[C@H]1CC[C@@H](CO)O1
active: Potency (W2) 13.5 µM
inactive: outcome (PAD) | outcome (PC15) | Potency (PC26) | outcome (PC49) | Potency (SC27B) | outcome (TAB109)
